# Hits are enriched below; roughly 4% of the tested compounds scored in any of these assays.
# Mtb UGM inh = M. tuberculosis UGM enzyme inhibitors, primary screen, biochemical, fluorescence polarization, single point | hit rate 0.06% among 320,000 | AID 504406, 2011 | purified UGM, fluorescence polarization probe displacement | inhibition, % at 10 µM; in the data active = inhibition above about 10%, passing the limit was not always enough
# FBA Mtb inh = Mtb FBA enzyme inhibitors, primary screen, biochemical, fluorescence, strain H37Rv; Fructose-bisphosphate aldolase (Mycobacterium tuberculosis (strain ATCC 25618 / H37Rv)), …; purified M. tuberculosis FBA, fluorescence read-out; inhibition, % at 1 µM; hit rate 2.3% among 360,000
# Target sequence (P9WQA3 whole entry, looked up): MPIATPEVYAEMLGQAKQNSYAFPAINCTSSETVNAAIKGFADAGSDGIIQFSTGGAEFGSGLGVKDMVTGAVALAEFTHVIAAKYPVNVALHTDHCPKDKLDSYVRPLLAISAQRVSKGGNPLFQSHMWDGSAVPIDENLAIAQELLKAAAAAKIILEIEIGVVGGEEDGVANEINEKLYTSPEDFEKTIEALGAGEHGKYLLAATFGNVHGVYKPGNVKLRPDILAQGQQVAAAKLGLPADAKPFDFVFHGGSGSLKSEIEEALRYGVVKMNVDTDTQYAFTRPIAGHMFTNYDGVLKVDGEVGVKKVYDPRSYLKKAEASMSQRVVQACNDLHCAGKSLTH
# GDH-TPI counter-1 = GDH-TPI coupling enzyme inhibitors, primary screen, artefact control for M. tuberculosis FBA inhibitor project, biochemical, absorbance, full deck | GDH-TPI coupled enzyme counterscreen, NADH absorbance | inhibition, % at 4.8 µM | hit rate 1.2% among 360,000 | AID 588335, 2011; in the data active = inhibition above about 30%
# Mtb bLac sens = beta-lactam sensitization of Mtb H37Rv, H37Rv. M. tuberculosis H37Rv growth with meropenem, percent inhibition. inhibition, % at 25 µM. hit rate 0.27% among 330,000. AID 434955, 2010; call rule not given here;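 note: growth measured after seven days incubation then overnight dye step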
# RecA splice inh = Mtb RecA intein splicing inhibitors, primary screen, biochemical, fluorescence, HTS; inhibition, % (test concentration not listed); cell-free RecA intein splicing; hit rate 0.75% among 290,000; AID 2221, 2009; in the data active = inhibition above about 30%
# Rv3671c protease = Rv3671c serine protease inhibitors, primary screen, biochemical, fluorescence polarization, M. tuberculosis H37Rv; P9WHR9; inhibition, % at 5.96 µM; hit rate 0.048% among 320,000; AID 2606, 2010; in the data active = inhibition above about 38%;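 note: extracellular domain of Rv3671c used as enzyme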
# Mtb FBA inh conf = M. tuberculosis aldolase blockers, biochemical, fluorescence, strain H37Rv, confirmation; shares compounds with FBA Mtb inh; purified M. tuberculosis FBA, fluorescence read-out; inhibition, % at 1 µM; hit rate 78% among 5,600
# GDH-TPI counter-2 = GDH-TPI coupling enzyme inhibitors, artefact control for M. tuberculosis FBA inhibitor project, biochemical, fluorescence, high throughput; inhibition, % at 1 µM; GDH-TPI coupled enzyme counterscreen; hit rate 81% among 5,600; AID 652141, 2013; shares compounds with FBA Mtb inh; in the data active = inhibition above about 10%
# GDH-TPI DR = GDH-TPI coupling enzyme inhibitors, dose response, artefact control for M. tuberculosis FBA inhibitor project, biochemical, fluorescence, IC50. AID 652145, 2013. hit rate 79% among 170. shares compounds with FBA Mtb inh. GDH-TPI coupled enzyme assay, artifact counterscreen. IC50, µM; call rule not given here
# Hits are given with their value; - = inactive; . = no result given; + = active, no number. Cut-off read from the data, not from the text of the source, unless noted: active = inhibition above about 27%; inactive = the rest.
SMILES,Mtb UGM inh,FBA Mtb inh,GDH-TPI counter-1,Mtb bLac sens,RecA splice inh,Rv3671c protease,Mtb FBA inh conf,GDH-TPI counter-2,others
CC1(C)CC(=O)c2cc(OCC(=O)NCCN3CCOCC3)ccc2O1,-,34.0,-,-,-,-,56.8,39.6,
O=C(CN1C(=O)COc2ccccc21)N1CCN(C2CCCCC2)CC1,-,-,-,-,-,-,.,.,
O=C1c2cnc3ncnn3c2CC2c3ccccc3CCN12 (configuration not stated),-,58,-,-,-,-,-,18,
COc1ccc(S(=O)(=O)N(C)C)cc1NC(=O)CCCSc1ccccc1,-,-,-,-,-,-,.,.,
Cc1ccccc1NS(=O)(=O)c1ccc2c(c1)CCC(=O)N2,.,-,-,.,.,.,.,.,
CN1CCN(C(=O)CSc2nc(-c3cccs3)ccc2C#N)CC1,-,50,-,-,-,-,+,+,
COc1ccc(CCNc2c3ccccc3nc3ccccc23)cc1OC,-,55,-,-,-,-,+,+,
CC(Oc1ccc2c(c1)oc(=O)c1ccccc12)C(=O)NCCCN1CCOCC1 (configuration not stated),-,64,-,-,-,-,-,-,GDH-TPI DR=2.9
Nc1cc(-c2cccc([N+](=O)[O-])c2)[nH]n1,-,-,-,-,-,-,.,.,
Cc1ccc2nc(N3C(=O)CNC3=S)sc2c1,-,-,-,-,-,-,.,.,
O=C(c1cc2c(=O)n3ccccc3nc2s1)N1CCN(Cc2ccc3c(c2)OCO3)CC1,-,96,-,-,-,-,-,-,GDH-TPI DR=2.3
COCc1cccc(-c2csc(C(O)c3ccccc3)n2)c1 (configuration not stated),.,-,-,.,.,.,.,.,
CC(=O)N(C(C)=O)c1ncc2c([nH]c3ccccc32)c1C#N,-,38,-,-,.,-,+,189,
Oc1ccc(C=Nc2cccc3ccccc23)c(O)c1,-,61.5,-,-,-,-,131.8,122.1,
O=C(c1cc(-c2cccs2)nc2ccccc12)N1CCN(S(=O)(=O)c2ccccc2)CC1,-,57,-,-,-,-,98,76,
COC(=O)c1ccc(C(=O)OC)c(NS(=O)(=O)c2ccc(NC(C)=O)cc2)c1,-,33.5,-,-,-,-,71.2,62.1,
CC[C@H](C)Cc1cn([C@@H](CCCCNC(=O)OC(C)(C)C)C(=O)NCCCCCCCCCCC(=O)N2CCN(C(=O)OC(C)(C)C)CC2)nn1,-,106.2,-,-,.,-,66.3,48.1,
Cc1cc[n+](-c2[nH]c(=O)sc2/C=N/N=C(\[O-])c2ccccc2)cc1,-,-,-,-,-,-,.,.,
CSc1nnc2c(=O)[nH]c(=O)n(C)c2n1,.,-,-,.,.,.,.,.,
O=C1C(Cl)=C(N2CCN(Cc3ccccc3)CC2)C(=O)N1c1ccccc1,-,-,-,-,-,-,.,.,
CCOc1ccc(NC(=O)NNC(=O)c2ccc3ccccc3c2O)cc1,-,40,-,-,-,-,28,-,GDH-TPI DR=5.7
COc1cc(CN2C[C@@H](CO)O[C@@H](n3cnc4c(NCC(C)C)ncnc43)C2)cc(OC)c1OC,.,-,-,.,.,.,.,.,
Cc1ccc(Cn2c(=N)c(C(=O)NC3CCCC3)cc3c(=O)n4ccccc4nc32)cc1,-,53,-,-,-,-,99,98,
COc1ccc(Cn2nnnc2C(CC(C)C)N2CCN(c3ccccc3)CC2)cc1 (configuration not stated),-,55,-,-,-,-,-,-,GDH-TPI DR=-
O=C(O)CNS(=O)(=O)c1ccc2c(c1)Cc1cc(S(=O)(=O)NCC(=O)O)ccc1-2,-,41,-,-,.,-,-,-,
CC1(C)CC(=O)C2=C(C1)c1c(ccc3ccccc13)NC2c1ccco1 (configuration not stated),-,87,-,-,-,-,104,89,
Cc1ccc(CN2CCSc3ccc(C(=O)NCc4ccco4)cc32)cc1,-,53.6,-,-,.,-,-,-,
CCN(CC)C(=O)CSc1nnc(COc2ccc(OC)cc2)n1N,-,-,-,-,-,-,.,.,
